# Results: PubChem BioAssay (Tox21)
# Unmarked numbers belong to inactive results. Inconclusive results are not listed. Where a call stands in place of a potency, no number is given. Activity calls are given as the source filed them. Unless noted, calls come from the whole dose curve; as a rule, active = well fitted curve in the direction sought with a large enough effect in the repeat runs; inconclusive = weak or mixed curves; inactive = no such curve, though single readings can be large; an effect the other way counts as inactive or inconclusive.
# Legend:
# [1] = A CellTox Green Cytotoxicity Assay to monitor cytotoxicity in HEK293 cells - 8 hour (AID 1224884); note: nearly all actives have a fitted effect of over 35% in size; note: potency is the fitted concentration of half-maximal effect
# Summary of the method: (§1)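 HEK293 cells, 600/well, were preincubated 5 hours and then exposed to compounds at 37 C for up to 40 hours. A cell-impermeant cyanine dye staining dead-cell DNA was read by fluorescence at 0, 8, 16, 24, 32 and 40 h time points.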
# [2] = qHTS RealTime-Glo MT Cell Viability Assay in HepG2 cells - 16 hour (AID 1224885); note: nearly all actives have a fitted effect of over 50% in size; note: potency is the fitted concentration of half-maximal effect
# Summary of the method: (§2)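 Cells + NanoLuc/prosubstrate dispensed (600 cells/well) → 5 h at 37 C/5% CO2 → compounds in DMSO transferred → 40 h incubation at 37 C, luminescence read at 0, 8, 16, 24, 32, 40 h.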
# [3] = qHTS RealTime-Glo MT Cell Viability Assay in HEK293 cells - 24 hour (AID 1224886); note: nearly all actives have a fitted effect of over 50% in size; note: potency is the fitted concentration of half-maximal effect
# Summary of the method: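 Tox21 10K qHTS, HEK293, 600 cells/well, RealTime-Glo reagent co-dispensed with cells; 5 h preincubation, compound by pintool, 37 C, luminescence at 0–40 h.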
# [4] = qHTS RealTime-Glo MT Cell Viability Assay in HEK293 cells - 8 hour (AID 1224887); note: nearly all actives have a fitted effect of over 50% in size; note: potency is the fitted concentration of half-maximal effect
# Summary of the method: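 600 cells/well were plated with the nonlytic NanoLuc/prosubstrate reagent, pre-incubated 5 h, then given 23 nL of compound in DMSO. Incubation at 37 C for 40 h, with luminescence from viable-cell-reduced substrate read repeatedly from 0 h.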
# [5] = A CellTox Green Cytotoxicity Assay to monitor cytotoxicity in HEK293 cells - 16 hour (AID 1224888); note: nearly all actives have a fitted effect of over 35% in size
# Summary of the method: as §1
# [6] = qHTS RealTime-Glo MT Cell Viability Assay in HepG2 cells - 0 hour (AID 1224889); note: nearly all actives have a fitted effect of over 50% in size
# Summary of the method: as §2
# [7] = A CellTox Green Cytotoxicity Assay to monitor cytotoxicity in HepG2 cells - 8 hour (AID 1224890); note: nearly all actives have a fitted effect of over 45% in size; note: potency is the fitted concentration of half-maximal effect
# Summary of the method: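 HepG2 cells, 600/well, preincubated 5 h with CellTox Green dye, then exposed to Tox21 compounds in DMSO at 37 C for up to 40 h. Dead-cell DNA fluorescence read at the indicated time point.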
# [8] = qHTS assay to identify small molecule antagonists of the estrogen receptor alpha (ER-alpha) signaling pathway using the BG1 cell line in the presence of 0.1 nM 17-beta-estradiol - cell viability counter screen (AID 1259241); note: nearly all actives have a fitted effect of over 40% in size; note: potency is the fitted concentration of half-maximal effect
# Summary of the method: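 Following 5 days in phenol red-free medium with charcoal-stripped serum, VM7Luc4E2 cells received test compounds alongside 0.1 nM 17beta-estradiol (final) at 37C for 22 hr. Live cells were then quantified via protease-substrate fluorescence.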
# [9] = qHTS assay to identify small molecule antagonists of the androgen receptor (AR) signaling pathway using the MDA cell line in the presence of 0.5 nM R1881 - cell viability counter screen (AID 1259242); note: nearly all actives have a fitted effect of over 45% in size
# Summary of the method: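 MDA-kb2 cells (MMTV-luciferase, AR/GR responsive) were treated with compounds plus 0.5 nM R1881 (final) for 16 hr at 37C, 0% CO2. Viability was then read in the same wells as live-cell protease fluorescence (CellTiter-Fluor, 30 min).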
# [10] = qHTS assay to identify small molecule HDAC inhibitors (AID 1259364); note: nearly all actives have a fitted effect of over 45% in size; note: potency is the fitted concentration of half-maximal effect
# Summary of the method: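 Wild-type HCT-116 cells, plated overnight at 37 C, exposed to compounds 2 hr at 37 C; luminogenic HDAC-Glo substrate then added 30 min at room temperature. Luminescence reports relative endogenous class I/II HDAC activity.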
# [11] = qHTS assay to identify small molecule HDAC inhibitors - cell viability counter screen (AID 1259365); note: nearly all actives have a fitted effect of over 50% in size; note: potency is the fitted concentration of half-maximal effect
# Summary of the method: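 HCT-116 wild-type, overnight attachment; 2hr drug exposure, 37C; CellTiter-Glo luminescent ATP readout after 30min RT.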
# [12] = qHTS assay to identify small molecule agonists of the sonic hedgehog signaling (Shh) pathway - cell viability counter screen (AID 1259366); note: nearly all actives have a fitted effect of over 50% in size; note: potency is the fitted concentration of half-maximal effect
# Summary of the method: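 Compounds in DMSO were pin-transferred onto 3T3 Gli1-Luc cells that had settled 4hr; plates then stood 24hr at 37C and 5% CO2. One hour before the end, CellTiter-Fluor was added and fluorescence recorded.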
# [13] = qHTS assay to identify small molecule antagonists of the sonic hedgehog signaling (Shh) pathway - cell viability counter screen (AID 1259367); note: nearly all actives have a fitted effect of over 55% in size
# Summary of the method: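 Using CellTiter-Fluor, viability of Gli1-Luc reporter 3T3 cells is read by fluorescence in the wells used for the Shh luciferase assay. Treatment lasts 23 hr with conditioned medium, then reagent 1 hr at 37C.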
# [14] = qHTS assay to identify small molecule agonists of the sonic hedgehog signaling (Shh) pathway (AID 1259368; calls by dose curve;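 note: NIH/3T3-derived 3T3Gli1-Luc cells carrying a stable Gli1-driven firefly luciferase reporter; series mostly up to about 92 µM; nearly all actives have a fitted effect of over 15% in size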)
# Summary of the method: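 NIH/3T3-derived 3T3Gli1-Luc cells with stably integrated Gli1-driven firefly luciferase, 2,000 cells/well, compounds added after 4 hr. Incubated 24 hr at 37C, 5% CO2; luminescence read after 30 min with luciferase reagent at room temperature.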
# [15] = qHTS assay to identify small molecule antagonists of the sonic hedgehog signaling (Shh) pathway (AID 1259369; calls by dose curve; note: nearly all actives have a fitted effect of over 45% in size; note: potency is the fitted concentration of half-maximal effect)
# Summary of the method: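 NIH/3T3-derived Gli1-Luc reporter cells plated 4 h, dosed with compound, then stimulated with conditioned medium for 24 h at 37 C. Firefly luciferase luminescence read after 30 min with detection reagent at room temperature.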
# [16] = molecular target: Estrogen receptor beta (Homo sapiens) (UniProt Q92731); assay: qHTS assay to identify small molecule agonists of the estrogen receptor beta (ER-beta) signaling pathway (AID 1259377; active = well fitted activation curve with a large enough effect in the signal ratio in the repeat runs, not every such curve was filed as active; the % refers to the signal ratio)
# Estrogen receptor beta (Homo sapiens), sequence (Q92731 whole entry, looked up): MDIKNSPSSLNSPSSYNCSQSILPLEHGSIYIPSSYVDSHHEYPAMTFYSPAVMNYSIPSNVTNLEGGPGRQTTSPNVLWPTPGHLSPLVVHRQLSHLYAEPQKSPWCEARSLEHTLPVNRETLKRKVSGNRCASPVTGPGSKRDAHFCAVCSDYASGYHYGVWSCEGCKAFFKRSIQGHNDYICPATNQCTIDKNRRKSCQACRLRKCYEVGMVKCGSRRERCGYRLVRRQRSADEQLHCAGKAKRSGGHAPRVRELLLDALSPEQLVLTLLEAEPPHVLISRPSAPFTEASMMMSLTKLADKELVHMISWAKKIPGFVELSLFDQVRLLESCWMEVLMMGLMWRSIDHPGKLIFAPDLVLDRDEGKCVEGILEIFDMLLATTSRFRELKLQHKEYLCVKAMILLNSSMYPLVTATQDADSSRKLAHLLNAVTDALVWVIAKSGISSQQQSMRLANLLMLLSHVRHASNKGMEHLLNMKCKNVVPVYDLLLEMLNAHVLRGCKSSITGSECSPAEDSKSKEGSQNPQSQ
# Summary of the method: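 qHTS in ER-beta-UAS-bla HEK293T cells: 6 hr settling, then 16 hr compound at 37C, then LiveBLAzer substrate 2 h at RT before fluorescence reading.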
# [17] = molecular target: Estrogen receptor beta (Homo sapiens) (UniProt Q92731); assay: qHTS assay to identify small molecule antagonists of the estrogen receptor beta (ER-beta) signaling pathway (AID 1259378; active = well fitted inhibition curve with a large enough effect in the signal ratio in the repeat runs, not every such curve was filed as active; the % refers to the signal ratio; note: potency is the fitted concentration of half-maximal effect)
# Summary of the method: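 Antagonist mode: compounds added to beta-lactamase reporter HEK293T ER-beta-UAS cells stimulated with E2 (1nM final), 16 hr at 37C. LiveBLAzer B/G FRET substrate, 2 hours room temperature, fluorescence read-out.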
# [18] = molecular target: Androgen receptor (Homo sapiens) (UniProt P10275); assay: qHTS assay to identify small molecule antagonists of the androgen receptor (AR) signaling pathway using the MDA cell line in the presence of 0.5 nM R1881 (AID 1259243); note: nearly all actives have a fitted effect of over 50% in size; note: potency is the fitted concentration of half-maximal effect
# Androgen receptor (Homo sapiens), sequence (P10275 whole entry, looked up): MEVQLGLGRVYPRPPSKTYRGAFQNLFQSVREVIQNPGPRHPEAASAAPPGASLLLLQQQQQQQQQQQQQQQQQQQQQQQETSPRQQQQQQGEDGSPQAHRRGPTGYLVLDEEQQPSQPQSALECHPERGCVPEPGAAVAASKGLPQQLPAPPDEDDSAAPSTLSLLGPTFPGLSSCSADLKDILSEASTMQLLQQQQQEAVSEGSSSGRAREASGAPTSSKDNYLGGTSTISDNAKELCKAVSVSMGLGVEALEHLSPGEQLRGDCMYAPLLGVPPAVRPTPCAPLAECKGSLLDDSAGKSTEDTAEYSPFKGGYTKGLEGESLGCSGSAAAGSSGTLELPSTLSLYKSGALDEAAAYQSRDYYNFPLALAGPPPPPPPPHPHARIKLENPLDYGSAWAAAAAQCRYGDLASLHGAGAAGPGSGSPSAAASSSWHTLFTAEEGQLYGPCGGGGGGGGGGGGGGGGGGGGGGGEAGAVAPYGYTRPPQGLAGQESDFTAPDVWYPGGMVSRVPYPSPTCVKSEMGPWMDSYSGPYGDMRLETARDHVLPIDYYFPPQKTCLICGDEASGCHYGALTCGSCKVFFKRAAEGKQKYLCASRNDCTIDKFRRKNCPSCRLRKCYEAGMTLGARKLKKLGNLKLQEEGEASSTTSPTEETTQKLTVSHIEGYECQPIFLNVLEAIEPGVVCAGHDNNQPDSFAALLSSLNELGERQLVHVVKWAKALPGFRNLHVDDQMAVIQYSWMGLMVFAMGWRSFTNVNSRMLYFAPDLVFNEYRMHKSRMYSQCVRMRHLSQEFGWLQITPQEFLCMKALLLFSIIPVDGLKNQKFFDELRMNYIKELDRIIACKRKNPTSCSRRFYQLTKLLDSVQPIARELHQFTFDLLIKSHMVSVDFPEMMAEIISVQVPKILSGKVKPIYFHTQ
# Summary of the method: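 MDA-kb2 cells (MMTV-luciferase, responsive to AR and GR) at 3,000/well, rested 5 h at 37C, 0% CO2, then given compounds plus 0.5 nM R1881 (final) for 16 hr. Luciferase read with ONE-Glo after 30 min at room temperature.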
# [19] = molecular target: Estrogen receptor (Homo sapiens) (UniProt P03372); assay: qHTS assay to identify small molecule antagonists of the estrogen receptor alpha (ER-alpha) signaling pathway using the BG1 cell line in the presence of 0.1 nM 17-beta-estradiol (AID 1259244); note: nearly all actives have a fitted effect of over 50% in size; note: potency is the fitted concentration of half-maximal effect
# Estrogen receptor (Homo sapiens), sequence (P03372 whole entry, looked up): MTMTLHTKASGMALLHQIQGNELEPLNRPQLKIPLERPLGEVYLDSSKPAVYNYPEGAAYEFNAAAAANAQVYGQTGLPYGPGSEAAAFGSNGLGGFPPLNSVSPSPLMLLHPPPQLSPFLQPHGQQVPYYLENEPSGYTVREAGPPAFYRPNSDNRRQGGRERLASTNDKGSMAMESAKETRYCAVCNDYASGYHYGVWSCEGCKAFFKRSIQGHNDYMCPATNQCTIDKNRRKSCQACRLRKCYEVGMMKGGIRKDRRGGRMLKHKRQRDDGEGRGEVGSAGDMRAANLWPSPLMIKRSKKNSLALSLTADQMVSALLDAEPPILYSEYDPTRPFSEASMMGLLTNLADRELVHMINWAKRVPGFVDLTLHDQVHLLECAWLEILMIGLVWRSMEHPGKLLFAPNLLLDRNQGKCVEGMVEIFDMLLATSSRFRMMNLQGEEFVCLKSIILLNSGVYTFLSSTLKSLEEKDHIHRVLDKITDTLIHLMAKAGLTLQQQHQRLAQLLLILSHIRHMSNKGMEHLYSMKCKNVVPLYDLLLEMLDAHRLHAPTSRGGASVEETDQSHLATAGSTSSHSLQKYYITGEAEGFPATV
# Summary of the method: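 VM7Luc4E2 cells (endogenous full-length ER-alpha, 4×ERE-luciferase), kept 5 days in phenol red-free, charcoal-stripped FBS medium; 4,000 cells/well. Compounds added with 0.1 nM (final) 17beta-estradiol, 22 hr at 37C; luminescence read with ONE-Glo after 30 min.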
# [20] = qHTS assay to identify small molecule phospholipidosis (PLD) inducers (AID 1259344; active = well fitted curve in the direction sought with a large enough effect; an effect the other way counts as inactive or inconclusive)
# Summary of the method: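 Fluorescent phospholipid staining (LipidTOX Red) measured by automated microscopy in fixed HepG2 cells after 24 h treatment; nuclei counterstained with Hoechst 33342; amiodarone as reference inducer.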
SMILES,Potency [1],Potency [2],Potency [3],Potency [4],Potency [5],Potency [6],Potency [7],Potency [8],Potency [9],Potency [10],Potency [11],Potency [12],Potency [13],Potency [14],Potency [15],outcome [16],Potency [17],Potency [18],Potency [19],Potency [20]
SC1CCCCC1,inactive,inactive,inactive,inactive,inactive,inactive,inactive,inactive,inactive,inactive,inactive,inactive,inactive,inactive,inactive,inactive,inactive,,,
CC(CC(C)(C)C)CC(C)(C)CC(C)(C)C (configuration not stated),inactive,inactive,inactive,inactive,,inactive,inactive,inactive,inactive,inactive,inactive,inactive,inactive,inactive,inactive,,inactive,inactive,,
C=C(C)C1CCC(C)CC1O (configuration not stated),inactive,inactive,inactive,inactive,inactive,inactive,inactive,inactive,inactive,inactive,inactive,inactive,inactive,inactive,inactive,,,,,
CC(C)(C)c1cc(CCC(=O)OCCSCCOC(=O)CCc2cc(C(C)(C)C)c(O)c(C(C)(C)C)c2)cc(C(C)(C)C)c1O,inactive,inactive,inactive,inactive,,inactive,inactive,inactive,inactive,,inactive,inactive,inactive,inactive,inactive,inactive,inactive,inactive,inactive,
CCn1c2ccccc2c2ccccc21,inactive,inactive,inactive,,inactive,inactive,inactive,inactive,inactive,inactive,inactive,inactive,inactive,inactive,inactive,,,,inactive,
CCCOC(=O)c1ccc(O)cc1,inactive,inactive,21.9 µM (active),,inactive,inactive,inactive,inactive,inactive,,inactive,inactive,inactive,inactive,2.43 µM (active),,,,inactive,inactive
C=C1CC[C@H]2O[C@]2(C)CC[C@@H]2[C@@H]1CC2(C)C,inactive,inactive,,49 µM (active),inactive,inactive,inactive,inactive,inactive,inactive,inactive,inactive,inactive,inactive,inactive,inactive,inactive,inactive,inactive,
CN(C[C@@H](CC[N+]12CCC(C3CCCCC3)(CC1)CC2)c1ccc(Cl)c(Cl)c1)C(=O)c1cc(C(F)(F)F)cc(C(F)(F)F)c1,43.6 µM (active),21.9 µM (active),3.09 µM (active),3.47 µM (active),,,38.9 µM (active),54.5 µM (active),,inactive,12.2 µM (active),,inactive,inactive,inactive,,,68.6 µM (active),,
C=CC(=O)OCC(Br)CBr (configuration not stated),inactive,inactive,,inactive,inactive,inactive,inactive,inactive,inactive,inactive,inactive,inactive,inactive,inactive,,,inactive,inactive,inactive,
CC(C)(C)C1=CC(=O)C(C(C)(C)C)=CC1=O,inactive,inactive,,,inactive,,inactive,inactive,inactive,inactive,inactive,inactive,,inactive,,inactive,,,,
CCN(CC)c1ccc(C=O)cc1,inactive,inactive,,,inactive,inactive,inactive,inactive,inactive,inactive,inactive,inactive,inactive,inactive,inactive,inactive,inactive,,inactive,
O=C(Nc1ccc([N+](=O)[O-])cc1)Nc1ccc([N+](=O)[O-])cc1 (tested in a mixture with another compound),inactive,inactive,,inactive,inactive,inactive,inactive,inactive,inactive,inactive,inactive,inactive,inactive,inactive,,inactive,inactive,,,
CC(C)c1ccc2sc3ccccc3c(=O)c2c1,inactive,inactive,,,,inactive,inactive,inactive,inactive,1.72 µM (active),,inactive,inactive,,inactive,inactive,inactive,,inactive,
CCCCCCCCOC(=O)c1cc(O)c(O)c(O)c1,inactive,19.5 µM (active),11 µM (active),5.49 µM (active),,inactive,,,,,inactive,24.3 µM (active),,inactive,2.17 µM (active),inactive,15.4 µM (active),,24.3 µM (active),
CCCCCCCCSCc1cc(C)c(O)c(CSCCCCCCCC)c1,inactive,inactive,,9.77 µM (active),inactive,inactive,inactive,inactive,inactive,inactive,inactive,inactive,,inactive,,,,inactive,inactive,
